Bioassay records as filed in PubChem.
FBW7 activator = FBW7 E3 ligase activators, primary screen, biochemical, AlphaScreen, human; AlphaScreen FBW7–phospho-cyclin E peptide binding, activator screen; normalized activity (activation), % at 26.1 µM; F-box/WD repeat-containing protein 7 (Homo sapiens), Q969H0; 650,000 tested, 0.13% active; AID 1259310, 2017; in the data active = normalized activity above about 1.9%;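 note: purified mutant Fbw7 with reduced substrate affinity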
GPR151 ag = activators of human GPR151, primary screen, cell-based, PathHunter beta-arrestin, luminescence. activation, % at 11.2 µM. PathHunter beta-arrestin GPR151 cells. 650,000 tested, 1% active. AID 1508602, 2020. G-protein coupled receptor 151 (Homo sapiens), Q8TDV0; in the data active = activation above about 4.9%;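 note: 0% = median of compound wells and 100% = cells with positive control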
TEAD-YAP block = TEAD-YAP interaction inhibition, primary screen, TEAD-YAP interaction inhibitor project, luminescence, HEK-TIYL cells. inhibition, % at 9.12 µM. TEAD-Gal4/YAP UAS-luciferase luminescence. 640,000 tested, 1.4% active; in the data active = inhibition above about 32%;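 note: 0% = median of test compound wells and 100% = reference inhibitor wells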
MITF inh = MITF inhibitors, primary screen, biochemical, AlphaScreen, human | AlphaScreen MITF homodimerization, bead proximity signal | inhibition, % at 2.6 µM | 650,000 tested, 0.91% active | AID 1259374, 2018; in the data active = inhibition above about 50%;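 note: 0% = vehicle wells with protein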
Target sequence (O75030 whole entry, looked up): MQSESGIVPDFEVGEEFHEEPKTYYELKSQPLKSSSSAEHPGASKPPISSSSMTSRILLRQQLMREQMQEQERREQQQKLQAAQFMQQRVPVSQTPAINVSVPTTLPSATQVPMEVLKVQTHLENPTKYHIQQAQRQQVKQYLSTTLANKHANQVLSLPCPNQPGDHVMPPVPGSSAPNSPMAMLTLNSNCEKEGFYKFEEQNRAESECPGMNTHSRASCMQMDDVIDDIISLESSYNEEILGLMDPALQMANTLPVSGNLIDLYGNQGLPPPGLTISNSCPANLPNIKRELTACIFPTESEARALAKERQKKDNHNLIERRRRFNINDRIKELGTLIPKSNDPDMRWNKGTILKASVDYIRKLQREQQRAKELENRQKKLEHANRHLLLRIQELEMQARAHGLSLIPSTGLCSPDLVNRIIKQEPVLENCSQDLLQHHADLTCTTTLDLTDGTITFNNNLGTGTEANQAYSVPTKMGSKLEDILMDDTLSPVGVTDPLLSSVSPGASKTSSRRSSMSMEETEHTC
* marks the source's active call; other numbers are inactive results. Most compounds without a hit are left out; they make up all but 3.5% or so of the library.

SMILES	FBW7 activator	GPR151 ag	TEAD-YAP block	MITF inh
Cc1ccc(C(=O)Nc2ccc(O)cc2C(=O)O)cc1[N+](=O)[O-]	-1	-6	13	80*
c1cnc(Nc2nc(NC3CC3)c3ncn(C4CCCCC4)c3n2)cn1	0	5	42*	7
COc1cc(Nc2nc(NCCN3CCOCC3)c3ncn(-c4ccccc4)c3n2)cc(OC)c1OC	1	0	42*	7
NS(=O)(=O)c1ccc(CNc2ccc3ncc(-c4ccc5[nH]ccc5c4)n3n2)cc1	0	0	-6	5
Cn1c(C(=O)O)c(CC(=O)Nc2ccc3c(c2)OCCO3)c2ccccc21	0	-1	35*	21
O=c1[nH]cc(N=Cc2ccc(O)cc2)c(=O)[nH]1	1	-1	-1	-2
CCN(CC)CCn1c2ccccc2c2cnc(N)c(C#N)c21	0	1	81*	-3
Cn1cc(/C=C/c2nc3ccccc3c(=O)n2CCCO)c2ccccc21	0	-1	1	-6
O=C(NCc1ccc(Cl)cc1Cl)Nc1ccccc1	1	-1	-45	14
Ic1ccc(Nc2nc3nonc3nc2N2CCOCC2)cc1	0	0	5	-5
O=C(CN1CCC(N2CCCCC2)CC1)c1ccccc1F	0	-1	-5	6
c1ccc2c(c1)OCC(c1nc3ncc(-c4ccncc4)cc3[nH]1)O2 (centres undefined)	0	0	3	9
FC(F)(F)c1cccc(CNc2nc(Nc3cccnc3)nc3c2ncn3C2CCCCC2)c1	0	-1	0	-6
O=C(Nc1ccc(O)cc1)c1ccccc1Cl	0	-1	52*	0
O=C(N1CCCC1)N1c2ccccc2Sc2ccccc21	1	-1	29	12
S=C(NCCc1ccccc1)N/N=C/c1ccccn1	0	-2	80*	38
c1ccc(-c2nc(NC3CC3)cc(-c3ccncc3)n2)nc1	-1	0	32	16
CCOc1ccc(/C(O)=C2\C(=O)C(=O)N(c3nccs3)C2c2ccccc2)cc1 (centres undefined)	0	0	36*	-3
CCOc1ccc(/C=C/C(=O)Nc2ccccc2)cc1	0	-9	51*	2
COc1cc(NC(=O)c2cc(-c3cccs3)on2)cc(OC)c1OC	0	0	36*	-5
COc1cc(-c2c(C(C)=O)c(C)[nH]c(=S)c2C#N)cc(OC)c1OC	0	0	-2	-1
CCN1C(=O)N(CC)C2C1NC(=O)N2CC (centres undefined)	0	-1	0	-16
Nc1ncc(-c2cccc(F)c2)nc1NCc1ccncc1	1.9*	-2	-8	12
CN(C)c1ccc(-c2nc3cc(NCc4cc(Br)ccc4O)ccc3o2)cc1	0	-1	-2	11
CCOC(=O)c1[nH]c(C)c(C(=O)N2CCc3ccccc32)c1C	0	0	49*	-4
SMILES	FBW7 activator	GPR151 ag	TEAD-YAP block	MITF inh
COCCN(Cc1cccnc1)C(Cc1ccccc1)C1CCN(Cc2cnn(C)c2)CC1 (centres undefined)	7.6*	2	6	-5
O=C(Cc1ccc(F)cc1)N/N=C/c1c(O)n(-c2ccccc2Cl)c(=O)c2ccccc12	-1	-2	60*	19
O=C(c1coc(=O)c2ccccc12)N1CCN(c2ccccc2F)CC1	0	1	8	-3
NC(=O)CCC(NC(=O)NC1CCCCC1)C(=O)O (centres undefined)	2.1*	-1	-10	20
CC(C)Oc1ccccc1/C=C1/SC(N2CCOCC2)=NC1=O	0	0	45*	-5
O=C(NCCCN1CCCC1=O)c1cccc(Nc2ccncn2)n1	0	4	-5	3
CC(C)(C)C1=Nc2ccccc2NC(=O)C1	0	0	-4	13
COc1ccccc1N/C=C(/C#N)c1nc(-c2ccc3c(c2)OCO3)cs1	0	1	8	-3
NC(=O)c1ccc(-c2nc(NCCCN3CCCC3=O)c3ncn(-c4ccccc4)c3n2)cc1	0	1	55*	14
CCN(CC)CCOC(=O)c1ccc2nc(NC(=O)C34CC5CC(CC(C5)C3)C4)sc2c1	0	-7	-43	10
Cc1ccccc1C1CC(=O)Nc2ccc3ccccc3c21 (centres undefined)	0	-2	38*	1
COc1ccccc1/C=C1/NC(=O)N(c2cccc(Cl)c2)C1=O	0	-1	-6	18
Cc1cccc(C(=O)NC(=S)Nc2cccc(C(=O)O)c2)c1	0	-1	-42	-2
CCOc1ccc(S(=O)(=O)NC2CC(C)(C)NC(C)(C)C2)cc1	0	0	12	-4
CCCCCCCC(=O)Nc1ccc(C(=O)Nc2ccc(O)c(C(=O)O)c2)cc1	4.1*	0	-7	50
COc1ccc(-c2c(C(F)(F)F)oc3cc(OC(=O)c4cccc(C)c4)ccc3c2=O)cc1OC	0	2	0	9
COc1ccc(N/N=C(\Cl)C(C)=O)cc1	1.9*	1	4	20
COc1ccc(CCNc2ncnc3scc(-c4ccccc4)c23)cc1OC	0	3	50*	-9
CC(=O)c1cn(CC(=O)Nc2ccc(C)cc2C)c2ccccc12	0	0	40*	2
O=C(Cn1ncc2c(=O)oc3ccccc3c21)NCc1ccccn1	0	4	11	-8
Cc1sc(NC(=O)c2ccc3c(c2)OCO3)c(C(N)=O)c1-c1ccccc1	0	0	90*	-2
Cc1cc(S(=O)(=O)N2CCCCCC2)ccc1-n1cnnn1	0	0	-4	9
Cc1cccc(/C=N/NC(=O)c2ccccn2)c1O	-2	-6	55*	13
O=C(N/N=C\c1ccc(Br)cc1)c1cc([N+](=O)[O-])cc([N+](=O)[O-])c1	0	-1	-3	3
Cc1ccc(/C=C/c2cc(=O)n3ccsc3n2)cc1	0	-2	49*	-8
SMILES	FBW7 activator	GPR151 ag	TEAD-YAP block	MITF inh
Cc1ccc(C(=O)N/N=C/c2c(O)ccc3ccccc23)cn1	0	-1	80*	55*
COc1ccc(-n2nc(C(=O)N3CCCCC3)c3ccccc3c2=O)c(OC)c1	0	1	6	9
O=C(NCCc1nnc2n1CCN(Cc1cccc(Cl)c1)CC2)C1CCC1	0	1	-10	9
CN(C)S(=O)(=O)c1cccc(C(=O)Nc2cccc(O)c2)c1	0	0	58*	-10
CNC(=O)c1ncccc1Nc1cc(Nc2ccc(C(=O)N(C)C)cn2)ncc1C(F)(F)F	0	0	72*	-2
CC(C)c1ccc(NC(=O)c2ccc(N(C)C)cc2)cc1	1	0	-46	6
CC1(C)OC(=O)N2CCc3c([nH]c4ccccc34)C21C (centres undefined)	0	-2	17	7
CSc1ccc(/C=C(\C#N)c2ccccn2)cc1	0	-3	-7	10
CCc1ccc(N2C(=O)NC(=O)/C(=C/c3cc(OC)c(O)c(OC)c3)C2=O)cc1	0	1	-1	-12
